Experimental data from PubChem BioAssay (Tox21).
Inconclusive results are not listed. Where a structure was tested more than once in an assay, its records may differ in their call. Activity calls are given as the source filed them. Calls come from the whole dose curve.

What follows are compounds tested against Acetylcholinesterase (Homo sapiens) (UniProt P22303) (assay: Acetylcholinesterase (AChE) small molecule antagonists: enzyme-based qHTS assay (AID 1347397; note: nearly all actives have a fitted effect of over 55% in size)). Conditions: Potency: AChE enzyme activity inhibition; outcome: AChE enzyme activity inhibition; series mostly up to 115 µM; activity change, negative = inhibition: at the top concentration.
Summary of the method: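 Colorimetric DTNB read-out of thiocholine released from acetylthiocholine by recombinant human AChE (50 mU/mL as dispensed). Compounds were preincubated 30 min at RT before substrate/DTNB addition, with a 10 min RT reaction.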
% is set by controls: 0 for no effect and ±100 for the full control effect.

Acetylcholinesterase (Homo sapiens), sequence (P22303 whole entry, looked up): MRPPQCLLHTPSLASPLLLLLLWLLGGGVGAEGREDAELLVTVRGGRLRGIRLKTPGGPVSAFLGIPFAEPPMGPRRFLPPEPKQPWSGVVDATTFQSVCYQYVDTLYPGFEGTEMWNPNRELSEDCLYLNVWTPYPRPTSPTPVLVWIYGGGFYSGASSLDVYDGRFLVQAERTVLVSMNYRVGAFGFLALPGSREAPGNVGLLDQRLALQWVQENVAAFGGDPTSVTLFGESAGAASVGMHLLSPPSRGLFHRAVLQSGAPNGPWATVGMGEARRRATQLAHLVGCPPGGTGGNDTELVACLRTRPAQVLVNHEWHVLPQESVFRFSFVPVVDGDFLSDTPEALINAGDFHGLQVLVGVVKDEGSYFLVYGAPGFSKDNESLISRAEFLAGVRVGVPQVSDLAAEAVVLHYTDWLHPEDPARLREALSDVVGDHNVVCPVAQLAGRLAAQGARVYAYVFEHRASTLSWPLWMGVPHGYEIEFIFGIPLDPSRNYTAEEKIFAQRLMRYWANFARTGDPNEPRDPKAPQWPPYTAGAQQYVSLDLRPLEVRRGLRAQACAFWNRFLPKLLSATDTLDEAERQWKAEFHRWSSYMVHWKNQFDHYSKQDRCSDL

Compound | activity change, negative = inhibition | Potency
O=[N+]([O-])c1ccc(CCO)cc1 | 0.38% (inactive) | 
O=c1cc(-c2ccccc2)oc2cc(O)cc(O)c12 | 0.446% (inactive) | 
COc1ccc(NC(C)=O)cc1 | -0.409% (inactive) | 
CCCCCC(=O)OCC | 0.162% (inactive) | 
CCCC(=O)c1ccccc1 | -1.05% (inactive) | 
Nc1cc(-c2ccncc2)c[nH]c1=O |  | inactive
O=C(O)c1ccc(O)cc1 |  | inactive
CC(C)=CCCC(C)CCOC=O (configuration not stated) | 1.58% (inactive) | 
O=C1OC2(c3ccccc31)c1cc(Br)c(O)c(Br)c1Oc1c2cc(Br)c(O)c1Br |  | inactive
COc1ccc([C@@H]2CC(=O)c3c(O)cc(O[C@@H]4O[C@H](CO[C@@H]5O[C@@H](C)[C@H](O)[C@@H](O)[C@H]5O)[C@@H](O)[C@H](O)[C@H]4O)cc3O2)cc1OC |  | inactive
NNC(=O)CP(=O)(c1ccccc1)c1ccccc1 | 2.24% [at 53 µM] (inactive) | 
CC(C)COC(=O)c1ccc(N)cc1 | -0.495% [at 53 µM] (inactive) | 

Each compound was assayed against Acetylcholinesterase (Homo sapiens) (UniProt P22303) (assay: Acetylcholinesterase (AChE) small molecule antagonists: fluorescence cell-based qHTS assay (AID 1347398; note: nearly all actives have a fitted effect of over 50% in size; note: potency is the fitted concentration of half-maximal effect)). Conditions: SH-SY5Y cells; Potency: AChE activity; outcome: AChE activity; series mostly up to 115 µM; activity change, negative = inhibition: at the top concentration.
Summary of the method: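 SH-SY5Y, 2,000 cells/well, attached overnight; cmpd 30 min 37 C; acetylthiocholine/Thiolite Green cocktail 40 min RT; fluorescence Ex/Em 490/520 nm.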

Compound | activity change, negative = inhibition | Potency
CC(=O)OC1CCC(C(C)(C)C)CC1 (configuration not stated) | -2.19% (inactive) | 
[O]=[Bi] | 3.63% [at 10.5 µM] (inactive) | 
CC(N)=O | -0.192% [at 293 µM] (inactive) | 
O=C(O)CCc1nc2ccccc2[nH]1 | 7.72% [at 53.7 µM] (inactive) | 
NC(=O)c1ccccc1Cl | -5.41% (inactive) | 
CCCCCCCC/C=C\CCCCCCCC(=O)O |  | inactive
O=Cc1ccccc1Cl | 3.14% (inactive) | 
COc1c(Cl)ccc(Cl)c1C(=O)O |  | inactive
C1CCCC1 | 1.48% (inactive) | 
Cc1cccc(NC(=S)N(C)C)c1 | -14.8% (inactive) | 
O=C(O)c1ccc(C(=O)O)c(C(=O)O)c1 |  | inactive
Cc1cc(O)c(C(C)C)cc1Cl |  | inactive
Cc1oc(=O)oc1CN1CCN(c2cc3c(cc2F)c(=O)c(C(=O)O)c2n3C(C)S2)CC1 (configuration not stated) | -0.73% [at 53.7 µM] (inactive) | 
CC(COCC(C)OC(=O)c1ccccc1)OC(=O)c1ccccc1 (configuration not stated) | -20.4% (inactive) | 
O[Si](c1ccccc1)(c1ccccc1)c1ccccc1 | 0.67% (inactive) | 
NCCCCCC(=O)O | 0% [at 53.7 µM] (inactive) | 
Oc1ccccc1O |  | inactive
O=C1Nc2cc(Cl)ccc2Oc2ccccc21 | 3.66% [at 53.7 µM] (inactive) | 
CN(C)c1ccc(C(c2ccccc2)c2ccc(N(C)C)cc2)cc1 | -3.34% (inactive) | 
Cc1cc(O)c2c(c1)C(=O)c1cc(O)cc(O)c1C2=O |  | 15.5 µM (active) and inactive

Compound | activity change, negative = inhibition | Potency
OC1CCCC1 |  | inactive
C=C(C)C(N)=O |  | inactive
CC(=O)Nc1ccc(CC(=O)O)cc1 |  | inactive
CC(=O)Nc1ccc(C(=O)O)cc1 |  | inactive
Cc1ccc(S(=O)(=O)O)cc1C |  | inactive
Cc1cc2nc3ccc(=[N+](C)C)cc-3sc2cc1N |  | 2.19 µM (active)
O=C(O)c1cccc(Cl)c1Cl | 2.92% (inactive) | 
COCCOC(=O)C1=C(C)NC(C)=C(C(=O)OC(C)C)C1c1cccc([N+](=O)[O-])c1 (configuration not stated) | 0.488% [at 53.7 µM] (inactive) | 
O=[N+]([O-])c1ccc(CCO)cc1 | 0.753% (inactive) | 
O=c1cc(-c2ccccc2)oc2cc(O)cc(O)c12 | 0.676% (inactive) | 
COc1ccc(NC(C)=O)cc1 | -0.333% (inactive) | 
CCCCCC(=O)OCC | 4.06% (inactive) | 
CCCC(=O)c1ccccc1 | 4.98% (inactive) | 
Nc1cc(-c2ccncc2)c[nH]c1=O |  | inactive
O=C(O)c1ccc(O)cc1 |  | inactive
CC(C)=CCCC(C)CCOC=O (configuration not stated) | 1.73% (inactive) | 
O=C1OC2(c3ccccc31)c1cc(Br)c(O)c(Br)c1Oc1c2cc(Br)c(O)c1Br |  | inactive
COc1ccc([C@@H]2CC(=O)c3c(O)cc(O[C@@H]4O[C@H](CO[C@@H]5O[C@@H](C)[C@H](O)[C@@H](O)[C@H]5O)[C@@H](O)[C@H](O)[C@H]4O)cc3O2)cc1OC |  | inactive
NNC(=O)CP(=O)(c1ccccc1)c1ccccc1 | 2.41% [at 53.7 µM] (inactive) | 
CC(C)COC(=O)c1ccc(N)cc1 | 1.07% [at 53.7 µM] (inactive) | 

Each compound was assayed against Acetylcholinesterase (Homo sapiens) (UniProt P22303) (assay: Acetylcholinesterase (AChE) small molecule antagonists: enzyme-based qHTS assay with human liver microsomes (AID 1347399; note: nearly all actives have a fitted effect of over 60% in size; note: potency is the fitted concentration of half-maximal effect)). Conditions: Potency: qHTS inhibition; outcome: qHTS inhibition; series mostly up to 115 µM; activity change, negative = inhibition: at the top concentration.
Summary of the method: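 Recombinant human AChE (50 mU/mL in the enzyme mix) and human liver microsomes (0.25 mg/mL final) were preincubated with compound and NADPH (0.25 mg/mL final) for 30 min at 37 C. Acetylthiocholine/DTNB was then added; thiocholine was read colorimetrically after 10 min at room temperature.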

Compound | activity change, negative = inhibition | Potency
CC(=O)OC1CCC(C(C)(C)C)CC1 (configuration not stated) | -0.374% (inactive) | 
[O]=[Bi] | -4.69% [at 10.5 µM] (inactive) | 
CC(N)=O | 0.641% [at 300 µM] (inactive) | 
O=C(O)CCc1nc2ccccc2[nH]1 | 0% [at 53 µM] (inactive) | 
NC(=O)c1ccccc1Cl | -0.474% (inactive) | 
CCCCCCCC/C=C\CCCCCCCC(=O)O |  | inactive
O=Cc1ccccc1Cl | 0.0167% (inactive) | 
COc1c(Cl)ccc(Cl)c1C(=O)O |  | inactive
C1CCCC1 | -0.991% (inactive) | 
Cc1cccc(NC(=S)N(C)C)c1 | -1.53% (inactive) | 
O=C(O)c1ccc(C(=O)O)c(C(=O)O)c1 |  | inactive
Cc1cc(O)c(C(C)C)cc1Cl |  | inactive
Cc1oc(=O)oc1CN1CCN(c2cc3c(cc2F)c(=O)c(C(=O)O)c2n3C(C)S2)CC1 (configuration not stated) | -1.01% [at 53 µM] (inactive) | 
CC(COCC(C)OC(=O)c1ccccc1)OC(=O)c1ccccc1 (configuration not stated) |  | inactive
O[Si](c1ccccc1)(c1ccccc1)c1ccccc1 | 5.27% (inactive) | 
NCCCCCC(=O)O | 0.59% [at 53 µM] (inactive) | 
Oc1ccccc1O |  | inactive
O=C1Nc2cc(Cl)ccc2Oc2ccccc21 | 1.02% [at 53 µM] (inactive) | 
CN(C)c1ccc(C(c2ccccc2)c2ccc(N(C)C)cc2)cc1 | 1.6% (inactive) | 
Cc1cc(O)c2c(c1)C(=O)c1cc(O)cc(O)c1C2=O |  | inactive

Compound | activity change, negative = inhibition | Potency
OC1CCCC1 |  | inactive
C=C(C)C(N)=O |  | inactive
CC(=O)Nc1ccc(CC(=O)O)cc1 |  | inactive
CC(=O)Nc1ccc(C(=O)O)cc1 |  | inactive
Cc1ccc(S(=O)(=O)O)cc1C |  | inactive
Cc1cc2nc3ccc(=[N+](C)C)cc-3sc2cc1N |  | 24.5 µM (active)
O=C(O)c1cccc(Cl)c1Cl | 0.414% (inactive) | 
COCCOC(=O)C1=C(C)NC(C)=C(C(=O)OC(C)C)C1c1cccc([N+](=O)[O-])c1 (configuration not stated) | 4.35% [at 53 µM] (inactive) | 
O=[N+]([O-])c1ccc(CCO)cc1 | 0.167% (inactive) | 
O=c1cc(-c2ccccc2)oc2cc(O)cc(O)c12 | 3.58% (inactive) | 
COc1ccc(NC(C)=O)cc1 | -2.74% (inactive) | 
CCCCCC(=O)OCC | -1.38% (inactive) | 
CCCC(=O)c1ccccc1 | -0.254% (inactive) | 
Nc1cc(-c2ccncc2)c[nH]c1=O |  | inactive
O=C(O)c1ccc(O)cc1 |  | inactive
CC(C)=CCCC(C)CCOC=O (configuration not stated) | -3.7% (inactive) | 
O=C1OC2(c3ccccc31)c1cc(Br)c(O)c(Br)c1Oc1c2cc(Br)c(O)c1Br |  | inactive
COc1ccc([C@@H]2CC(=O)c3c(O)cc(O[C@@H]4O[C@H](CO[C@@H]5O[C@@H](C)[C@H](O)[C@@H](O)[C@H]5O)[C@@H](O)[C@H](O)[C@H]4O)cc3O2)cc1OC |  | inactive
NNC(=O)CP(=O)(c1ccccc1)c1ccccc1 | 1.68% [at 53 µM] (inactive) | 
CC(C)COC(=O)c1ccc(N)cc1 | -1.87% [at 53 µM] (inactive) | 
